The assay is described as follows: probe aLefty1 binding on compound microarray – biochemical, small-molecule microarray, 635/667 nm fluorescence, primary screen (AID 1153).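 Note: score merges spot fluorescence with signal-to-noise ratio from the scanned slide images.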 Particulars: higher = more signal.
In turn, `CC1CC/C=C\[C@H]2OC34C=CCN(C(C)C)C(=O)[C@H]3N(CCO)C(=O)[C@@H]4C2C(=O)O1` (stereo partly specified) had a composite z-score of -0.101.

Consider `C=C(/C(=C/C[C@H](OC(=O)c1ccncc1)c1ccc(CO)o1)c1cnc2ccccc2c1)C(C)C`, for which the composite z-score amounted to 0.0844.

With `Cc1ccc(F)cc1S(=O)(=O)N[C@@H]1CCN(Cc2ccc(Br)cc2)C1`, the composite z-score is -0.0099.

`CN1C2C=C(CCCO)C(C3C(=O)N(C(N)=O)C(=O)C32)C1C1CC1` (stereo unspecified): the composite z-score is -0.188.

With `Cc1ccc(S[C@]2(C(=O)O)CC(=O)N(C3CCCCC3)[C@@H]2c2ccc(CO)cc2I)cc1`, the composite z-score was found to be 0.32.

`COCCOC(=O)N1C(=O)[C@@]2(c3cc(C#CC4(O)CCCCCC4)ccc31)[C@H](C(=O)N1CCc3cc(OC)c(OC)cc3C1)[C@H]1C(=O)O[C@H](c3ccccc3)[C@H](c3ccccc3)N1[C@@H]2c1ccc(OCCO)cc1` returned a composite z-score of -0.469.

Take `COC(=O)[C@@]1(Cc2ccc(OC)cc2)[C@H]2c3cc(C(=O)N4CCCC4)n(CCc4c[nH]c5ccc(O)cc45)c3C[C@H]2CN1C(=O)c1ccccc1`: the composite z-score stood at 0.302.

In the case of `CN(C)C(=O)[C@]1(CCC(=O)OC(C)(C)C)N=C(c2ccc(OCCCO)cc2)O[C@@H]1c1ccccc1CN=[N+]=[N-]`, the composite z-score was -0.182.

Consider `CCOC(=O)C1=CC[C@@H](c2ccccc2)N(S(=O)(=O)c2ccc(C)cc2)[C@H]1c1ccccc1`, for which the composite z-score was found to be 0.155.

As for `NC(=O)[C@H]1[C@@H]2C(=O)O[C@@H](c3ccccc3)[C@@H](c3ccccc3)N2[C@@H](c2ccc(OCCO)cc2)[C@]12C(=O)Nc1ccc(C#CCCO)cc12`, the composite z-score is 0.0753.

For the compound `CCCCCCCCCC(O)C1C=CC2C(=O)N(c3ccccc3)C(=O)C2N1Nc1cc(OC)c(OC)c(OC)c1` (stereo unspecified), the composite z-score was 0.448.

`COc1cc(OC)c(C(O)C2C=CC3C(=O)N(Cc4ccccc4)C(=O)C3N2n2cnnc2)cc1Br` (stereo unspecified) displayed a composite z-score of 0.0509.

On to `O=C1O[C@@H](c2ccccc2)[C@@H](c2ccccc2)N2[C@@H](c3ccc(OCCO)cc3)[C@]3(C(=O)Nc4ccc(C#CC5=CCCCC5)cc43)[C@@H](C(=O)NC[C@H](O)c3ccccc3)[C@H]12`, for which the composite z-score turned out to be 1.38.

Compound `CC(C)[Si](C#CCCCC#N)(O[C@H](c1ccccc1)c1cn(Cc2ccccc2)nn1)C(C)C` yielded a composite z-score of -0.253.

As to `CC1=C2[C@@H](CCc3ccccc3)OB(O)C[C@@H]2[C@@H]2C(=O)N(C)C(=O)[C@@H]2C1`, the composite z-score turned out to be 0.035.

`COc1ccc([Si](C)(C)[C@H]2[C@H](CC(=O)N(CCO)Cc3ccccc3)O[C@@]3(C(=O)N(C)c4c(Br)cc(C)cc43)[C@@H]2C)cc1` came in with a composite z-score of 0.0774.

In turn, `C=CC[C@@]1(C(=O)NCCCOC)N=C(c2ccc(OCCCO)cc2)O[C@@H]1c1ccccc1N=[N+]=[N-]` registered a composite z-score of 0.545.

Consider `COC(=O)C(CC#Cc1ccc2c(c1)[C@]1(C(=O)N2)[C@H](c2ccc(O)cc2)N2[C@H](c3ccccc3)[C@H](c3ccccc3)OC(=O)[C@H]2[C@@H]1C(=O)NC[C@H](O)c1ccccc1)C(=O)OC`, for which the composite z-score was -0.0518.

In turn, `COc1ccc([Si](C)(C)[C@H]2[C@H](CC(=O)N3Cc4ccccc4C[C@H]3CO)O[C@@]3(C(=O)N(Cc4ccc(N5CCOC5=O)cc4)c4ccccc43)[C@@H]2C)cc1` showed a composite z-score of -0.0611.

Compound `COC(=O)c1c(CC[C@@H](CO)NC(=O)N[C@@H](C)Cn2cc(-c3ccccn3)nn2)oc(C(C)=O)c1C(=O)OC` gave a composite z-score of -0.106.

`COCC(=C=CC[C@H](O)c1ccc(OCCO)cc1)CCO`: the composite z-score turned out to be 0.0774.

In turn, `N[C@@H](Cc1ccccc1)C(=O)NCc1cn(Cc2ccccc2)nn1` showed a composite z-score of 0.397.

The compound `CCOC(=O)C[C@H]1[C@H](OC(=O)Cc2ccc3c(c2)OCO3)[C@@H](NC(=O)c2ccc3ccccc3n2)c2cc(OCCCO)ccc2N1C(=O)c1ccccc1` returned a composite z-score of 0.101.

As for `CC(CO)N1C(=O)[C@]2(C)C3C(=O)OCCC/C=C\[C@H]3OC23C=CCN(c2ccc(Cl)cc2)C(=O)[C@@H]13` (stereo partly specified), the composite z-score is -0.062.

`CC(=O)NCCCC[C@@H]1NC(=O)[C@@H]2C[C@H](C(=O)NCCCCCN)[C@H](c3ccc(O)cc3)N2C1=O`: the composite z-score is 0.482.

`COC(=O)[C@@]1(Cc2ccccc2)[C@H]2c3cc(C(=O)N(C)C)n(Cc4ccc(C)o4)c3C[C@H]2CN1C(=O)c1ccccc1` came in with a composite z-score of 1.25.

For the compound `CCCC[C@@H](O)C1=C(COc2ccccc2)C[C@H]2C(=O)N(Cc3ccccc3)C(=O)[C@H]2[C@H]1CO`, the composite z-score is -0.0564.

Take `COC(=O)C1(CC(C)C)C=C2C(=C(c3ccccc3)C(=O)C2C)CN1` (stereo unspecified): the composite z-score was 1.58.

Compound `COc1ccc(CCNC(=O)[C@@]2(c3ccc([N+](=O)[O-])cc3)CC(=O)N(C3CCCCC3)[C@@H]2c2ccc(CO)cc2)cc1` displayed a composite z-score of 0.213.

`COCCCNC(=O)[C@@]1(Sc2ccc(C)cc2)CC(=O)N(C2Cc3ccccc3C2)[C@@H]1c1ccc(CO)cc1`: the composite z-score worked out at 0.0653.

With `CS(=O)(=O)CCOC(=O)C1=CC(c2ccc(CO)cc2)=CC(C2CC2)N(Cc2sc3ccccc3c2Cl)C=C1C(=O)OCCS(C)(=O)=O` (stereo unspecified), the composite z-score came to 0.141.

In the case of `C=CCOC(=O)[C@@H]1[C@H]2C(=O)O[C@H](c3ccccc3)[C@H](c3ccccc3)N2[C@H](c2ccc(OCCOC(=O)[C@@H]3C[C@@H]4C(=O)N[C@@H](CCCC[N+](C)(C)C)C(=O)N4[C@@H]3c3ccc(O)cc3)cc2)[C@@]12C(=O)Nc1ccc(I)cc12`, the composite z-score was determined as 0.668.

Regarding `OCCCC1=CC(c2ccc(CN3CCCC3)cc2)N(Cc2cc3c(cc2Br)OCO3)CC1` (stereo unspecified), the composite z-score was found to be 0.192.

`CC(c1ccccc1)C(O)C1C=CC2C(=O)N(C)C(=O)C2N1Nc1ccccc1` (stereo unspecified): the composite z-score came out at 0.146.

Take `CC(C)N1C(=O)C[C@@](C(=O)O)(c2ccc([N+](=O)[O-])cc2)[C@H]1c1ccc(CO)cc1`: the composite z-score is 0.188.

The compound `CCCC#C[Si](O[C@H](CC)c1cn([C@H](C)c2ccccc2)nn1)(C(C)C)C(C)C` returned a composite z-score of 0.28.

The record behind these values is PubChem BioAssay.
